High-throughput results (PubChem)
N-glyco inh – N-linked glycosylation inhibition; D54 ERlucT glycosylation luciferase reporter, 24 h; percent of 100 nM tunicamycin response; reporter increase, % at 12.5 µM; 360,000 compounds, 0.23% hits; AID 588692;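 active means mean luciferase reporter signal, scaled so untreated is 0 and the glycosylation-blocking control 100, at or above a set limit in every replicate; inconclusive means mean reaches the limit but not every replicate does; inactive means mean below the limit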;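 further: luciferase carries N-glycosylation sites so blocking glycosylation raises the light; 0% = median of neutral control wells and 100% = median of 100 nM tunicamycin wells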
Wnt act – Wnt/beta-catenin pathway activation | 300,000 compounds, 1.2% hits | AID 743398 | Wnt/beta-catenin reporter cell assay, activator, plate reader | activation, % at 9.35 µM; in the data active means activation above about 30%, passing the limit was not always enough; inconclusive means no clear call, values can overlap the other calls;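 further: 0% = neutral control wells and 100% = positive control wells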
MITF act – increases MITF-driven TRPM1 promoter luciferase signal | SK-MEL-5 TRPM1-promoter luciferase, 24 h; % of positive control, neutral wells = 0 | activation, % at 12.5 µM | 300,000 compounds, 0.75% hits;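 active means mean activation of at least 80% with every replicate also reaching 80%; inconclusive means mean reaches 80% but some replicate falls short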;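 further: 0% = neutral control wells and 100% = parthenolide positive control wells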
Vif imaging – blocks HIV Vif function | AID 602346 | HEK293T cells, Vif self-association by quenched fluorescence, imaging, 24 h | 340,000 compounds, 0.35% hits | inhibition, % at 7.49 µM; in the data active means inhibition above about 50%, passing the limit was not always enough; inconclusive means no clear call, values can overlap the other calls; inactive means below about 31%
PfHsp90 set2 – inhibits growth of yeast expressing Plasmodium falciparum Hsp90. S. cerevisiae expressing PfHsp90, BacTiter-Glo ATP, 48 h; yeast lacking PDR1 and PDR3 efflux regulators. inhibition, % at 9.4 µM. 310,000 compounds, 0.32% hits. AID 504621;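 active means every replicate shows inhibition above about 80%, whatever the replicate mean, limit read from the data; inconclusive means mean inhibition reaches the set limit but some replicate falls short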;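 further: 0% = DMSO neutral controls and 100% = 20 µM radicicol positive controls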
esBAF inh – inhibitors of esBAF chromatin remodeling in mouse ES cells | Bmi1-luciferase knock-in reporter, 24 h; 100% = twice the neutral-well signal | reporter increase, % at 12.5 µM | 350,000 compounds, 2% hits | AID 602393; in the data active means activation above about 40%; inconclusive means no clear call, values can overlap the other calls;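 further: 0% = median of the plate's neutral control wells and 100% = double that signal; a rise in the Bmi1 reporter signal indicates esBAF inhibition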
* marks the source's active call; other numbers are inactive results; ? = inconclusive; . = no result given. Rows were chosen to be rich in hits. Some 3% of all compounds tested hit in one or more screens of this group.

SMILES | N-glyco inh | Wnt act | MITF act | Vif imaging | PfHsp90 set2 | esBAF inh
COc1ccccc1NC(=O)c1ccc(-c2ccccc2[N+](=O)[O-])o1 | 6 | 7 | 94* | 1 | 8 | .
O=C(Nc1nccs1)c1ccc(-c2ccccc2Cl)o1 | -2 | ? | 47 | -8 | -72 | .
COc1ccc(/C=C2\CCn3c2nc2cc(C(=O)O)ccc2c3=O)cc1OC | 2 | -1 | 15 | 1 | 2 | 2
CCOC(=O)N1CCC(NC(=O)c2oc3c(F)cccc3c2C)CC1 | 2 | 13 | 44 | -7 | 12 | 50*
COc1ccc(CNC(=O)C(c2ccncc2)N(C(=O)Cc2cccs2)c2ccccc2)cc1 (stereo unspecified) | 3 | 3 | -19 | -3 | -15 | .
Cc1ccc(O)c(C(=O)CC(=O)c2ccccc2Cl)c1 | -3 | 9 | 22 | -8 | -50 | .
CCC(=O)c1ccc(OCC(O)CN(CCc2ccccc2)Cc2ccccc2)cc1 (stereo unspecified) | -6 | . | -13 | -2 | -1 | -1
Cc1nn(-c2ccccn2)c(C)c1Oc1ccccc1O | 1 | . | 4 | 24 | 16 | 5
O=c1cc(CCl)[nH]c2nc3ccccc3n12 | 1 | -4 | 6 | -2 | -17 | .
O=C(OCCN1C(=O)c2ccccc2C1=O)c1ccc(S(=O)(=O)N2CCCCCC2)cc1 | -3 | . | -10 | 24 | -7 | 6
Cc1ccc(C(=O)O/N=C/c2c(C(F)(F)F)nn(C)c2Sc2ccc(Cl)cc2)cc1 | 0 | . | 8 | -3 | -19 | 10
COc1ccc2c(c1)OC[C@H]1[C@H]2N2C(=O)c3ccc(F)cc3NC(=O)[C@@]2(C)[C@H]1c1ccccc1 | 20 | -5 | -22 | . | . | .
COc1ccc(Oc2ccc(C(F)(F)F)cc2N)cc1 | -4 | 8 | 52 | -1 | -14 | 43*
COc1ccc(Nc2nc(N3CCCC3)nc3ccccc23)c(OC)c1 | 99* | -11 | 10 | . | 14 | -1
CCOC(=O)c1sc(NC(=O)c2ccc3nc[nH]c3c2)nc1C | 0 | 9 | 27 | 6 | 8 | 53*
Cc1ccc(NC(=O)C(=O)NCCCN2CCCC2=O)cc1 | -8 | 43* | 56 | -2 | . | .
N/C(Cc1ccc(Cl)cc1Cl)=N\OC(=O)c1ccc(Br)o1 | -1 | 0 | -11 | 3 | 98* | -3
O=C(CCNC(=O)c1ccc(Br)cc1)Nc1cccc(S(=O)(=O)N2CCCC2)c1 | 0 | -3 | -5 | -14 | 2 | 5
CCCCCn1cc(CCC(=O)Nc2ccc(N(C)c3ccccn3)cc2)c2ccccc21 | . | -2 | . | . | . | .
Cn1c(C(=O)NCc2ccccc2)cc2oc3ccccc3c21 | -12 | 10 | 44 | -4 | -75 | 59*
O=C(O)c1ccc(N/N=C/c2ccc(-c3cccc(Cl)c3)o2)cc1 | 4 | 25 | 70 | -7 | 104* | ?
CC(NC(=O)NC(=O)c1cccc([N+](=O)[O-])c1)C1CC1 (stereo unspecified) | 2 | -2 | 7 | 0 | 14 | 7
CCCNC(=O)CCc1nnc2ccc(N3CCC(C)CC3)nn12 | 2 | -1 | -4 | -10 | -24 | 4
Nc1nc(SCc2ccccc2)ns1 | 3 | . | 35 | . | 1 | 50*
CC1Oc2ccccc2C(=O)N(CC(=O)c2ccc3c(c2)OCCO3)C1=O (stereo unspecified) | -7 | 5 | 19 | -7 | -9 | 16
SMILES | N-glyco inh | Wnt act | MITF act | Vif imaging | PfHsp90 set2 | esBAF inh
Cc1ccc(Nc2cc(C)nc(-c3ccccc3)n2)cc1 | 1 | ? | 122* | . | 32 | ?
Cc1cc2c(cc1C)CSC(c1c(O)ccc3ccccc13)SC2 | -4 | -20 | -3 | -9 | 100* | -54
COc1ccc(-c2cc3nc(CCl)[nH]c(=O)c3s2)cc1 | -16 | 8 | -11 | 16 | -4 | -68
O=C(NCCc1c[nH]c2ccccc12)c1ccc(-n2cnnn2)cc1 | 0 | 0 | . | 4 | -11 | 0
COc1cc2nc(CN3CCN(S(=O)(=O)c4ccccc4C(F)(F)F)CC3)[nH]c(=O)c2cc1OC | 0 | 0 | -16 | 9 | . | -9
Cc1cccc(-n2ncc3c(N4CCC5(CC4)OCCO5)ncnc32)c1 | 1 | 16 | 73 | 13 | -1 | 54*
